Screening results from PubChem.
CYP2C19 act: cytochrome P450 2C19 (human) activation; recombinant CYP2C19, luciferin-H EGE luminescence; hits give high values; 0 = fully inhibited enzyme, 1 = untreated enzyme; activation factor at 5 µM; 96,000 tested, under 10 active; AID 1025;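 active = activation factor of at least 2 at 5 µM in the primary screen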;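 note: 0 = wells with 2.5 mM tranylcypromine and 1 = vehicle-only wells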
Target sequence (P33261 whole entry, looked up): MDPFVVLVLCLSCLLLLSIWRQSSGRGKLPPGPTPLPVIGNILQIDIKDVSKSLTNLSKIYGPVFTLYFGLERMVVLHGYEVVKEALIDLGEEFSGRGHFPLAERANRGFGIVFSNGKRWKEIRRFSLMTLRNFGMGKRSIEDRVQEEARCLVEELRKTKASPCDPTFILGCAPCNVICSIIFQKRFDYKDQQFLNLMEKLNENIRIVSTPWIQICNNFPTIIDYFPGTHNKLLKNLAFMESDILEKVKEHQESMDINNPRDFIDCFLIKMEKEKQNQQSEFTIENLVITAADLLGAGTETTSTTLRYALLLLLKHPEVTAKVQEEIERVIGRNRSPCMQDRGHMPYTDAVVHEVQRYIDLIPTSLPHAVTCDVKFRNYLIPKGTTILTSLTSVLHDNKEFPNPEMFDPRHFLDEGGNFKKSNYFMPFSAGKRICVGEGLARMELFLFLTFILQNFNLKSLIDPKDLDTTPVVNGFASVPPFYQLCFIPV
PostGolgi yeast: growth inhibition of a yeast mutant, post-Golgi transport screen | post-Golgi transport phenotypic cell assay | inhibition, % at 10 µM | hit rate 0.9% among 98,000 | AID 739;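 note: yeast cells grown in 1536-well plates; yeast grown about 18 h at 30C before absorbance read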
CYP2C9 inhib: human CYP2C9 inhibition | CYP2C9 Supersomes, luciferin-H conversion, luminescence | hit rate 20% among 96,000 | AID 777 | P11712 | inhibition, % at 5 µM;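 active = blocking of liver enzyme CYP2C9 beyond about 50% at 5 µM, limit read from the data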
CYP2C9 activ: increases human cytochrome P450 2C9 activity; P11712; hit rate 1.4% among 96,000; recombinant CYP2C9, luciferin-H conversion, luminescence; hits give high values; factor 1 = untreated enzyme, 0 = blocked; activation factor at 5 µM;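 active = activation factor of 2 or more for CYP2C9 at a 5 µM dose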;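 note: 0 = sulfaphenazole-blocked wells and 1 = vehicle-only wells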
CYP2C19 inhib: inhibitors of human CYP2C19; AID 778; inhibition, % at 5 µM; hit rate 21% among 96,000; CYP2C19 Supersomes, luciferin-H EGE luminescence, 30 min;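 active = CYP2C19 inhibition above a set limit at 5 µM in the primary screen, cut at about 50% in these data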;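 note: plate controls were negative control wells for no effect and 2.5 mM tranylcypromine positive control for full effect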
PostGolgi ctrl: growth of the yeast control strain, post-Golgi counter-screen; inhibition, % at 10 µM; hit rate 5% among 98,000; AID 738; efflux-deficient yeast background strain, growth absorbance A615, 16 h
* = called active by the depositor; . = no result given. Most compounds without a hit are left out; they make up all but 32% or so of the library. Cut-off read from the data, not from the text of the source, unless noted: active = inhibition above about 30%; inactive = the rest.

SMILES	CYP2C19 act	PostGolgi yeast	CYP2C9 inhib	CYP2C9 activ	CYP2C19 inhib	PostGolgi ctrl
Cc1c(NC(=O)COc2ncnc3c(Cl)cc(Cl)cc23)c(=O)n(-c2ccccc2)n1C	0.9	-7.0	-1.1	1	10.2	3.0
O=C(CCC(=O)NNC(=O)COc1ccccc1)NCc1ccccc1	0.9	-14.1	2.3	1	7.8	-8.6
CCOC(=O)C1C(=O)C=C(c2ccc([N+](=O)[O-])cc2)CC1c1ccccc1 (centres undefined)	0.2	23.1	74.7*	0.3	76.3*	38.0*
COc1ccccc1N(CC(=O)NCc1cccnc1)S(C)(=O)=O	0.7	-0.7	-9.1	1.1	28.0	-0.8
COCCNS(=O)(=O)c1ccc(OCC(=O)OC)c(Cl)c1	0.9	4.4	5.3	0.9	6.6	4.2
CCOC(=O)C(NC(C)=O)(OCc1ccc(F)cc1)C(F)(F)F (centres undefined)	0.4	-4.4	9.0	0.9	55.3*	-2.5
CCN(CC)CCNC(=O)CS(=O)Cc1nc(-c2ccc(C)cc2)oc1C (centres undefined)	0.9	-2.4	6.1	0.9	6.2	-0.7
CCOc1ccc(C2=Nn3c(nnc3-c3ccco3)SC2)cc1	0.8	-5.9	32.6	0.7	21.0	15.6
COc1cccc(-c2nc(-c3ccc(NC(=O)Cc4ccccc4OC)cc3)no2)c1	1.1	7.6	-35.0	1.4	-10.0	-2.2
CCCCNc1oc(-c2ccc(OC)cc2)nc1S(=O)(=O)c1ccccc1	0.5	6.9	17.8	0.8	54.5*	5.1
O=C(Nc1ccc(Cl)c(-c2nc3ccccc3[nH]2)c1)c1cccnc1	0.4	-1.1	83.3*	0.2	59.8*	-4.0
O=C(Oc1ccc(-c2cnc3ccccc3n2)cc1)c1cccc([N+](=O)[O-])c1	0.3	18.5	14.6	0.9	66.7*	3.4
COc1ccc(CCNC(=O)C(=O)NCc2ccccc2)cc1OC	1	17.1	14.8	0.9	1.6	0.8
O=C(CSc1nc2ccccc2[nH]1)Nc1c(F)cccc1F	0.5	-2.4	41.0	0.6	51.3*	-9.4
O=C(Oc1c(Cl)cc(Cl)c2cccnc12)N1CCCCC1	0.4	-0.5	54.2*	0.5	64.5*	42.8*
Cc1nn(Cc2ccc(Cl)c(Cl)c2)c(C)c1NC(=O)c1cc(-c2ccc3c(c2)OCO3)on1	0.7	4.5	65.5*	0.3	34.4	22.8
COc1cc2c(cc1OC)C1=C(C#N)CC/C(=N\S(=O)(=O)c3cccc(Cl)c3)N1CC2	0.7	-0.6	62.9*	0.4	27.3	23.2
Cc1ccc(OCC(=O)N2CCN(c3nnc(-c4ccccc4)c4ccccc34)CC2)cc1	0.5	-7.8	44.8	0.6	46.7	27.7
COc1ccc(NC(=O)CSc2nc3sc(C)c(C)c3c(=O)n2Cc2ccco2)cc1	0.4	3.8	78.9*	0.2	61.5*	7.9
O=[N+]([O-])c1ccc(CSc2nc3ccccc3o2)cc1	0.8	1.2	20.8	0.8	15.7	7.3
COc1ccc(COCC(O)CN2CC(C)OC(C)C2)cc1OC (centres undefined)	1	-1.6	14.4	0.9	-1.0	1.4
COc1ccc(NC2CC(=O)N(c3cccc(C)c3)C2=O)cc1 (centres undefined)	0.4	5.8	12.6	0.9	59.9*	11.3
NC(=O)c1ccc(-n2nnnc2SCc2ccc(F)cc2)cc1	0.3	-0.3	20.3	0.8	74.7*	29.9
CCNc1oc(-c2ccc(OC)cc2)nc1S(=O)(=O)c1ccc(Br)cc1	0.9	-10.5	-2.9	1	9.5	1.0
CCN(CC)CCNC(=O)CCCNC(=O)Cn1cnc2sc(C)c(C)c2c1=O	1.2	-1.2	-5.3	1.1	-18.1	10.5
SMILES	CYP2C19 act	PostGolgi yeast	CYP2C9 inhib	CYP2C9 activ	CYP2C19 inhib	PostGolgi ctrl
O=C(CCCN1C(=O)c2ccccc2C1=O)NCC1CCCO1 (centres undefined)	1	-1.6	-2.2	1	-2.7	-3.2
CCOC(=O)c1c(N)sc2c1CCC(CC)C2 (centres undefined)	0.8	-1.8	5.9	0.9	22.4	10.5
CCn1c(COc2cccc(C)c2)nnc1SCC(=O)Nc1cccc(C(=O)OC)c1	0.7	-9.5	56.4*	0.4	31.6	10.8
O=C(NNC(=O)C1CCCO1)c1ccc(Cl)cc1 (centres undefined)	1	-18.5	7.2	0.9	-4.2	3.3
Cc1ccc(C2CC(c3cccs3)=NN2C(=O)CSC2=NN3CCCC(=O)N=C3S2)cc1 (centres undefined)	0.1	-0.3	81.6*	0.2	91.1*	15.4
COC(=O)CNC(=O)C(C)NC(=O)CNC(=O)OCc1ccccc1 (centres undefined)	.	-11.1	-5.1	1.1	.	4.2
Cc1cc(S(=O)(=O)Nc2nc(CN3CCOCC3)nc3sc4c(c23)CCCC4)ccc1F	0.4	2.8	87.9*	0.1	59.8*	10.8
BrC(=C\c1ccccc1)/C=N/N1CCN(Cc2ccccc2)CC1	0.6	2.9	33.2	0.7	36.7	26.3
CC(OC(=O)c1cccs1)C(=O)NCc1ccco1 (centres undefined)	0.1	2.8	37.1	0.6	85.8*	-3.5
CS(=O)(=O)NCCOc1ccc(S(=O)(=O)N2CCCc3ccccc32)cc1	0.2	-4.2	-110.9	2.1*	75.1*	12.3
Cc1nc2c3cnn(-c4ccc(C)c(C)c4)c3ncn2n1	0.9	1.7	12.9	0.9	5.6	24.6
O=C(Nc1ccc(-c2nc3c(ccc4ccccc43)o2)cc1)c1ccco1	0.8	3.5	-45.2	1.5	15.8	11.1
CCSc1nnc(NC(=O)COc2ccc3ccccc3c2)s1	0.4	-1.1	68.1*	0.3	60.3*	7.5
CC(=O)Oc1ccc2c(C)cc(=O)oc2c1	1	-4.6	-7.2	1.1	-2.7	-0.9
O=C(CCCC(=O)N(CC(=O)NC1CCCCC1)Cc1ccccc1)Nc1ccccn1	0.7	-5.9	9.6	0.9	30.0	-10.7
O=C1C(Cl)=C(NCC2CCCO2)C(=O)N1Cc1ccccc1 (centres undefined)	0.4	13.8	-62.3	1.6	59.8*	7.7
COc1ccc(CCNC(=O)COc2ccc(S(=O)(=O)NC3CCCCC3)cc2Cl)cc1	0.4	0.3	85.2*	0.1	64.2*	11.2
CN(Cc1ccccc1)C(=O)CCCn1c(=O)[nH]c2cc(Cl)ccc2c1=O	0.2	-6.8	-0.2	1	81.9*	1.8
Cc1cnc(C(=O)Nc2cccc3cccnc23)cn1	1.2	13.1	-27.4	1.3	-17.1	4.3
CCOC(=O)c1cc(C#N)c(Oc2cccc(C(F)(F)F)c2)nc1-c1ccccc1	0.9	-2.8	29.2	0.7	13.3	8.8
O=C(NCc1ccco1)C(Cc1ccccc1)N1C(=O)C2C3C=CC(C3)C2C1=O (centres undefined)	0.5	1.9	27.2	0.7	49.4	8.1
COc1cc(C(=S)N2CCCCC2)ccc1O	0.6	-8.6	41.0	0.6	35.6	-7.8
O=C(O)c1ccc(Oc2cccc([N+](=O)[O-])c2)cc1C(=O)O	0.9	0.0	5.0	0.9	5.8	2.8
O=C(CN1C(=O)CSC1=O)c1ccccc1	1	7.0	13.2	0.9	1.2	1.1
Cc1cc2cc(CNC(=O)c3ccc(S(=O)(=O)N(C)C)cc3)ccc2n1C	0.8	3.4	23.5	0.8	15.9	30.9*
